For 7 molecules, growth results are on record in PubChem BioAssay (NCI).

Among the test systems are HCT-15 colon; HT29 colon; SNB-75 CNS; SNB-19 CNS; U251 CNS; PC-3 prostate; SK-MEL-5 melanoma; UACC-62 melanoma; LOX IMVI melanoma; SK-MEL-28 melanoma; SK-MEL-2 melanoma; EKVX NSCLC; SN12C renal; UO-31 renal; TK-10 renal; ACHN renal; CAKI-1 renal; A498 renal; CCRF-CEM leukemia; MOLT-4 leukemia.
Assay in all cases: NCI-60 one-dose screen, 48 h (100 = growth as untreated, 0 = no growth, -100 = all killed)
Conditions in all cases: 10 µM unless noted

About 83,000 compounds went through this panel and 20% of them were active in at least one assay; those are over-represented in the sample as a whole.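 Values shown are percent growth following 48 h exposure of cells in 96-well plates to a single concentration of compound; below 10 was considered active.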 Unmarked numbers belong to inactive results. Calls of active or inactive are those of the source.

In the case of `CS(=O)(=O)c1ccc(-n2cc(/C=N/O)c(-c3ccccc3)n2)cc1`, the growth was 76.6% in the test on HCT-15 colon; 97.4% in the test on HT29 colon; 87.7% in the test with SNB-75 CNS; 71.2% with SNB-19 CNS; 72.1% with U251 CNS; 71% in the test with PC-3 prostate. Moreover, the growth is 21.2% in the test with SK-MEL-5 melanoma; 66.6% in the test on UACC-62 melanoma; -79.5% (active) in the test with LOX IMVI melanoma; 93.3% in the test on SK-MEL-28 melanoma; 92.3% in the test on SK-MEL-2 melanoma; 81.7% in the test with EKVX NSCLC. Further, the growth is 89.5% in the test on SN12C renal; 76% in the test on UO-31 renal; 92.5% in the test on TK-10 renal; 78.4% in the test with ACHN renal; 73.8% in the test on CAKI-1 renal; 83.7% with A498 renal. Moreover, the growth is 33.8% with CCRF-CEM leukemia and 28.7% with MOLT-4 leukemia.
On to `CN1c2ccccc2Sc2cc(C=C(C#N)C#N)ccc21`, for which the growth in the test on HCT-15 colon was 101%; in the test with HT29 colon, 111%; in the test on SNB-75 CNS, 79.8%; in the test on SNB-19 CNS, 97.6%; in the test with U251 CNS it was 98%; in the test with PC-3 prostate, 105%. In addition, the growth in the test on SK-MEL-5 melanoma was 100%; with UACC-62 melanoma, 46.5%; in the test with LOX IMVI melanoma, 87.3%; with SK-MEL-28 melanoma, 104%; in the test on SK-MEL-2 melanoma it was 101%; with EKVX NSCLC it was 93.6%. Further, the growth was 92.7% with SN12C renal; 95.6% in the test on UO-31 renal; 111% with TK-10 renal; 101% in the test on ACHN renal; 91.8% in the test on CAKI-1 renal; -19% (active) with A498 renal. In addition, the growth is 102% with CCRF-CEM leukemia and 84.8% in the test with MOLT-4 leukemia.
`C=C(C=O)[C@@H]1CC[C@]2(COC(C)=O)CC[C@]3(C)C(CC[C@@H]4[C@@]5(C)CC[C@H](OC(C)=O)C(C)(C)[C@@H]5CC[C@]43C)[C@@H]12` (stereo not given in full): the growth with HCT-15 colon was -42.7% (active); in the test with HT29 colon, 4.87% (active); with SNB-75 CNS it was 32.1%; with SNB-19 CNS, 5.36% (active); with U251 CNS it was -50.7% (active); in the test with PC-3 prostate, 6.79% (active). Moreover, the growth in the test on SK-MEL-5 melanoma is -96.9% (active); in the test on UACC-62 melanoma it was -15.7% (active); in the test on LOX IMVI melanoma, -83.6% (active); with SK-MEL-28 melanoma, -42.8% (active); in the test with SK-MEL-2 melanoma, -28% (active); in the test with EKVX NSCLC it was 12.9%. Moreover, the growth in the test with SN12C renal is 1.13% (active); in the test on UO-31 renal, -94% (active); with TK-10 renal it was 35.5%; with ACHN renal, -54.3% (active); in the test with CAKI-1 renal, -14.9% (active); with A498 renal it was -41% (active). Also, the growth with CCRF-CEM leukemia was 10.9%; in the test on MOLT-4 leukemia, -18.1% (active).
In the case of `COc1cc2c(cc1OC)C(Sc1ccc(F)cc1)c1c(nc(N)c(C#N)c1N)O2` (stereo not given), the growth with HCT-15 colon was -70.7% (active); in the test on HT29 colon, 5.15% (active); in the test on SNB-75 CNS it was 52.9%; in the test on SNB-19 CNS, -82.5% (active); in the test with U251 CNS it was -77.5% (active); in the test with PC-3 prostate it was -84% (active). In addition, the growth in the test with SK-MEL-5 melanoma was -82.5% (active); with UACC-62 melanoma, -74.2% (active); with LOX IMVI melanoma, -91.1% (active); in the test with SK-MEL-28 melanoma, -71.9% (active); in the test with SK-MEL-2 melanoma, -6.24% (active); in the test on EKVX NSCLC, -86.6% (active). Also, the growth in the test on SN12C renal was -86.5% (active); in the test with UO-31 renal, -98.1% (active); in the test on TK-10 renal it was -30.1% (active); in the test on ACHN renal, -99.3% (active); in the test on CAKI-1 renal it was -58.4% (active); in the test with A498 renal it was -42.8% (active). Moreover, the growth is -13.6% (active) in the test on CCRF-CEM leukemia and 0.279% (active) in the test with MOLT-4 leukemia.
As to `CC1=CC(=O)C2=C(C)CC(OC(=O)CCc3ccccc3)[C@@H]3[C@H](OC(=O)[C@@H]3C)[C@@H]12` (stereo not given in full), the growth was 81.7% in the test with HCT-15 colon; 78.1% in the test with HT29 colon; 95.8% with SNB-75 CNS; 93.6% in the test with SNB-19 CNS; 102% in the test with U251 CNS; 76.7% in the test with PC-3 prostate. Also, the growth was 82% in the test with SK-MEL-5 melanoma; 72.7% in the test with UACC-62 melanoma; 95.9% with LOX IMVI melanoma; 100% with SK-MEL-28 melanoma; 103% in the test with SK-MEL-2 melanoma; 102% in the test with EKVX NSCLC. Further, the growth in the test on SN12C renal is 95.3%; in the test with UO-31 renal, 79.1%; in the test with TK-10 renal it was 102%; in the test on ACHN renal, 101%; in the test with CAKI-1 renal, 86.1%; with A498 renal it was 82.4%. Besides, the growth in the test with CCRF-CEM leukemia is 88.7%; with MOLT-4 leukemia it was 83.6%.
For `O=C(CSc1nc2ccccc2c(=O)n1-c1ccccc1)Nc1cccc(C(=O)/C=C/c2ccccc2Cl)c1`, the growth with HCT-15 colon was 92.7%; with HT29 colon, 102%; in the test on SNB-75 CNS, 85.6%; with SNB-19 CNS it was 93.3%; with U251 CNS, 97.7%; in the test with PC-3 prostate it was 99.4%. The growth with SK-MEL-5 melanoma is 99.3%; in the test with UACC-62 melanoma, 95.5%; in the test with LOX IMVI melanoma, 103%; in the test on SK-MEL-28 melanoma, 107%; with SK-MEL-2 melanoma, 105%; in the test on EKVX NSCLC, 99.4%. Besides, the growth with SN12C renal was 102%; with UO-31 renal, 90.7%; with TK-10 renal, 138%; with ACHN renal it was 103%; in the test with CAKI-1 renal it was 95.9%; in the test with A498 renal, 116%. In addition, the growth in the test with CCRF-CEM leukemia is 113%; with MOLT-4 leukemia, 106%.
For `CS(=O)(=O)c1ccc(-c2nn(-c3ccccc3)cc2/C=N/NC(=O)c2nc(N)n[nH]2)cc1`, the growth with HCT-15 colon is 88.9%; in the test with HT29 colon, 101%; in the test with SNB-75 CNS, 103%; in the test on SNB-19 CNS it was 101%; in the test on U251 CNS, 101%; in the test with PC-3 prostate, 100%. Besides, the growth is 98.6% in the test on SK-MEL-5 melanoma; 90.8% in the test with UACC-62 melanoma; 84.7% in the test on LOX IMVI melanoma; 108% with SK-MEL-28 melanoma; 108% in the test on SK-MEL-2 melanoma; 90.3% in the test with EKVX NSCLC. In addition, the growth in the test with SN12C renal was 94.7%; with UO-31 renal, 96.8%; in the test on TK-10 renal, 110%; in the test on ACHN renal, 93.7%; in the test with CAKI-1 renal it was 96.6%; in the test on A498 renal, 101%. Also, the growth was 43.7% in the test on CCRF-CEM leukemia and 67.1% in the test with MOLT-4 leukemia.
